# ERK EGF inh – qHTS Assay for Inhibitors of the ERK Signaling Pathway using a Homogeneous Screening Assay; Stimulation with EGF; HEK293-V1b, EGF-stimulated phospho-ERK AlphaScreen; Potency, µM (doses to about 11.5 µM), for the others: top-dose activity change, negative = inhibition, most hits filed as inhibitors; actives 0.41% (n = 130,000); AID 1454, 2008;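 further: plate controls were stimulated vehicle wells for no effect and unstimulated vehicle basal for full effect; nearly all actives have a fitted effect of over 55% in size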
#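 HEK293 cells stably expressing V1b receptor, serum-reduced (1% FBS) overnight, pretreated 30 min with compound, then stimulated 5 min with 25 nM EGF; phospho-ERK detected by AlphaScreen SureFire. AC50 from Hill fits, normalized to DMSO and EGF.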
# Luc counter – Counterscreen for Luciferase (Kinase-Glo TM) Inhibition | AID 1379, 2008 | Luciferin 4-monooxygenase (Photuris pensylvanica), Q27757 | Potency, µM (doses to about 38.3 µM), for inactives: top-dose activity change, negative = inhibition, usual class: inhibitors | actives 0.28% (n = 200,000) | Kinase-Glo luciferase, ATP luminescence, 8 min; further: nearly all actives have a fitted effect of over 60% in size
#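 Recombinant Kinase-Glo luciferase, 10 uM ATP (linear range), luciferin; imidazole pH 7.2 / KCl / MgCl2 / Tween / BSA buffer; 8 min RT; luminescence.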
# NPSR antag – qHTS Assay for Antagonists of the Neuropeptide S Receptor: cAMP Signal Transduction | Potency, µM (titrated, usually from 38.3 µM), for inactives: at the highest dose activity change, negative = inhibition, hits mostly inhibitors | CHO-NPSR cells, cAMP TR-FRET, antagonist mode | actives 1% (n = 220,000) | Q6W5P4 | AID 1461, 2008; further: nearly all actives have a fitted effect of over 50% in size
# Target sequence (Q6W5P4 whole entry, looked up): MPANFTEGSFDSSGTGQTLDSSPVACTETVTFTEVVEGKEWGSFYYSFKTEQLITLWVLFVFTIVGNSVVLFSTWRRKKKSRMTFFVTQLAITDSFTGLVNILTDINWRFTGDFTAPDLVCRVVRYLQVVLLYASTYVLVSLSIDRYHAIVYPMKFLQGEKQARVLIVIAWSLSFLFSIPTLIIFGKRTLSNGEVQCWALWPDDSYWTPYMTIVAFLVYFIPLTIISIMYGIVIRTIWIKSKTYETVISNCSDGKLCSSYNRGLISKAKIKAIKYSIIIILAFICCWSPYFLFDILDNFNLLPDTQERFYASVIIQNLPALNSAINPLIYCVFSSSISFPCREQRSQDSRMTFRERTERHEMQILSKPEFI
# IMPase Li cell – qHTS Assay for Identifying the Cell-Membrane Permeable IMPase Inhibitors: Potentiation with Lithium; Potency, µM (doses to about 59.4 µM), without a hit: at the highest dose activity, negative = IMPase inhibition, hits mostly inhibitors; AID 1457, 2008; actives 0.35% (n = 210,000); CHO-M1 cells, IP1 TR-FRET (IP-One), carbachol + lithium;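 further: IP1 builds up when IMPase is blocked and the TR-FRET signal falls; plate controls were basal vehicle for no effect and high inhibitor control for full effect; nearly all actives have a fitted effect of over 50% in size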
#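 CHO cells stably expressing M1 receptor (2000/well, cultured 16–30 h) treated 30 min at 37C with compound plus low lithium. Cytosolic IP1 by TR-FRET (665/620 ratio and 620 channel) after 10 min lysis; AC50 by Hill fit.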
# Starred values were filed as active, the others as inactive; ? = inconclusive; · = no result shown; [ ] = dose if it differs, or a comment. Only some compounds are listed: those with a hit (about 1.1% of all), similar ones and a draw of the others. The call rests on the fitted dose curve; in most records, active means well fitted curve in the direction sought with a large enough effect; inconclusive means small, poorly fitted or top-dose-only effect, or another doubt; inactive means no such curve, though single readings can be large; an effect the other way counts as inactive or inconclusive. Unless noted, on the % scale 0 is the no-effect control and ±100 the full control effect; potency means the concentration at half of the fitted maximal effect.
SMILES,ERK EGF inh,Luc counter,NPSR antag,IMPase Li cell
O=c1ccc2[n+]([O-])c3ccc(O)cc3oc-2c1,16µM*,·,?,·
CN(C(Cc1ccc(OS(=O)(=O)c2cccc3cnccc23)cc1)C(=O)N1CCN(c2ccccc2)CC1)S(=O)(=O)c1cccc2cnccc12 (centres undefined),·,·,·,2%
Cc1ccc(N)cc1[N+](=O)[O-],·,·,·,10%
COC(=O)N1CCC2(CC1)CCN(c1cccc(-c3ccccc3)c1)CC2,-5%,-1%,·,13%
CCOC(=O)c1cc(-c2cc3ccccc3o2)nc2c1c(=O)[nH]c(=O)n2CCOC,·,9%,?,10µM*
CN1CCc2nc3sc(C(=O)NCc4ccccc4)c(N)c3cc2C1,-5%,1%,13µM*,48%
CC#CCN1c2ccccc2[C@]23C[C@@H](C(=O)OC)N(S(=O)(=O)c4cccs4)C2=NC(C(=O)OC)=C(C(=O)OC)[C@H]13,·,-2%[7.66 µM],·,1%
CC(C)c1ccc2c(c1)CC[C@H]1[C@@](C)(CN)CCC[C@@]21C,·,-6%[7.66 µM],·,1%
Cc1cc(NC(=O)CSc2nc(C(C)C)nc3ccccc23)no1,·,10%,-15%[46.1 µM],13µM*
COC(=O)Cc1c(C)c2ccc(OCC(C)=O)c(C)c2oc1=O,·,0%,-20%[46.1 µM],10%[38.3 µM]
CN(C(=O)COC(=O)c1n[nH]c2ccccc12)c1ccccc1,-9%,-3%,-5%,5%
N#Cc1c(Sc2ncc(C(F)(F)F)cc2Cl)nsc1C/C=N\OCc1c(F)cccc1Cl,·,-1%,10µM*,21%[38.3 µM]
CCCCNS(=O)(=O)c1ccc2nc(-c3cccnc3)cc(C(=O)NCCCOCC)c2c1,20%,-3%,-11%,11µM*
O=S(=O)(O)c1ccc(-c2nnc(-c3ccccn3)nc2-c2ccc(S(=O)(=O)O)o2)o1,·,-2%[7.66 µM],·,-9%
CC1(C)CC[C@]2(C(=O)O)C(O)C[C@@]3(C)C(=CCC4[C@@]5(C)CCC(O)C(C)(C)C5CC[C@@]43C)C2C1 (some centres undefined),15%,-3%,·,10%
CC(C)CC1=NN2C(=N)/C(=C\c3coc4ccccc4c3=O)C(=O)N=C2S1,7%,0%,-55%,2%
C[N+](C)(C)c1cc2c(nn1)Nc1ccccc1S2,·,-11%[7.66 µM],·,56%
COc1ccc(C[C@H](O)CN2CCOCC2)cc1,·,-12%[7.66 µM],·,1%
Nc1nc2c(C(=O)NCc3cccs3)nnn2c2cccc(Cl)c12,·,-3%[7.66 µM],·,9%
COc1ccccc1CNC(=O)CSc1nc(N)c(C#N)c(-c2cccs2)c1C#N,·,0%,1%[46.1 µM],3.5µM*
C[C@@H]1O[C@H](O[C@@H]2[C@@H](Oc3cc(O)c4c(c3)O[C@H](c3ccc(O)cc3)CC4=O)O[C@@H](CO)[C@@H](O)[C@H]2O)[C@@H](O)[C@H](O)[C@@H]1O,5%[25.7 µM],1%[17.1 µM],·,4%
O=C(/C=C\Nc1ccccn1)c1ccccc1,·,?,5%[46.1 µM],13%[38.3 µM]
Cc1cc(C)c2c(=O)n(CC(=O)Nc3ccc(Cl)cc3)sc2n1,3%[57.5 µM],·,-26%,·
c1ccc([C@@H]2CN3CCSC3=N2)cc1,-3%[25.7 µM],1%[17.1 µM],·,11%
Cc1cc(C(=O)Nc2ccc(OCc3ccccc3)cc2)c(C)o1,-8%,11µM*,-33%,10%
SMILES,ERK EGF inh,Luc counter,NPSR antag,IMPase Li cell
Cc1ccc(C(=O)N/N=C\c2ccc(-c3ccc(Cl)c(Cl)c3)o2)cn1,18µM*,·,?,·
Cc1cccc(N2CCN(C(=S)c3ccc([N+](=O)[O-])cc3)CC2)c1,18µM*,-1%,-4%,23%
Cc1ccc(NC(=S)N/N=C/c2c(C)nn(-c3ccccc3)c2N2CCCC2)cc1,·,·,-13%[46.1 µM],·
Cc1cc(C)cc(-n2c(C)cc(C=C(C#N)C#N)c2C)c1,·,-9%,-19%[46.1 µM],10µM*
Cc1ccc(C)c(/C=C/C(=O)c2ccccc(=O)c2O)c1,2%,-1%,13µM*,-9%
O=C(COc1ccc2ccccc2c1)NCCNC(=O)COc1ccc2ccccc2c1,·,2%,?,13µM*
CCCC(=O)N1c2ccccc2C(=C2SC(C(=O)OC)=C(C(=O)OC)S2)C(=S)C1(C)C,13µM*,-3%,-55%,28%
O=C(CN1CCCCC1)Nc1c2c(nc3ccccc13)N(c1ccccc1)CC2,5%,2%,7.9µM*,?
CCOc1ccc(Cn2nnc(C(=O)NCc3ccc(OC)cc3)c2N)cc1,5%,6%,-39%,11µM*
Clc1ccc(/C=C/c2nc3ccccc3[nH]2)c(Cl)c1,·,7.1µM*,-17%[46.1 µM],-9%[38.3 µM]
O=C(Nc1ccccn1)c1onc2c1CCCC2,0%,13µM*,7%,-1%
Cc1cccc(CNc2ncnc3ccc(-c4ccoc4)cc23)c1,?,-2%,·,11%
Cc1ccc(N(NC(=O)C(O)(c2ccccc2)c2ccccc2)C(=O)CCl)cc1,7%,0%,2.5µM*,10%
COc1cc2c(cc1NC(=O)CN1CCN(S(=O)(=O)c3ccccc3F)CC1)oc1ccccc12,·,12%,-29%[46.1 µM],5.6µM*
Cc1ccc(-n2ncc3c(N4CCCC4)ncnc32)c(C)c1,8%[57.5 µM],-2%,-26%[46.1 µM],11%[38.3 µM]
Cc1nn(CC(=O)NCc2cc3ccccc3[nH]2)c(C)c1[N+](=O)[O-],14µM*,-1%,-3%,-3%
CC[n+]1ccc(/C=C/c2ccc(N(C)C)cc2)c2ccccc21,14µM*,?,?,155%
CCN1/C(=C2\OC(=S)N(C)C2=O)Sc2ccccc21,·,-8%,-10%[46.1 µM],11µM*
Cc1cccc(CNc2cc(-c3ccoc3)ncn2)c1,32%,-3%,·,0%
CN(C)c1ccc(N=Nc2ccccc2C(=O)OCC(=O)N(C)c2ccccc2)cc1,10µM*,-5%,4%,12%
COC(=O)C1=C(C(=O)OC)[C@@H]2N(C)c3ccccc3[C@@]23C[C@@H](C(=O)OC)N(S(=O)(=O)c2ccc(C(F)(F)F)cc2)C3=N1,·,-8%[7.66 µM],·,3%
CC(C)(CN)SCc1ccccc1,·,-5%[7.66 µM],·,8%
COC1(OC)N=C(N)C2(C#N)C(c3ccc(C)cc3)C12C#N (centres undefined),·,5%,1%[46.1 µM],3%[38.3 µM]
O=C1C(C=NCc2ccncc2)=C(O)c2ccccc21,·,21%,-11%[46.1 µM],17%[38.3 µM]
CCN1C(=O)/C(=C2/C=Cc3cc(C)ccc3N2CC)N(C)C1=S,14µM*,10µM*,-50%,54%
CC(C)N=C1NN=C(c2ccc(F)cc2)CS1,6%,10µM*,23%,4%
CCCC(=O)OC(=O)CCC,·,·,·,-6%
CC1(C)c2ssc(=S)c2-c2ccccc2N1C(=O)CSC1=NCCS1,·,-8%,-27%[46.1 µM],20%[38.3 µM]
Nc1nc(-c2ccccc2)c(N=Nc2cccc3ccccc23)s1,20µM*,-16%,?,14%

# From PubChem
